Hits are enriched below; roughly 7.5% of the tested compounds scored in any of these assays.
SMN2 splice enh = enhancers of SMN2 splice variant expression | Potency, µM (titrated, usually from 46.1 µM), actives largely listed as activators | AID 1458 | HEK293 SMN2-luciferase splicing reporter, luminescence, 30-36 h | 2.8% of 210,000 active; further: nearly all actives have a fitted effect of over 55% in size
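qHTS luciferase splicing reporter: luminescence rises when SMN2 exon 7 is included in transfected HEK293 cells. Compound exposure lasted 30-36 h at 37C, with 4.5 mM final sodium butyrate as control, followed by a ONE-Glo read.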
NPC1 promoter act = NPC1 promoter activation. AID 485313. Huh7 NPC1 promoter luciferase reporter, 24 h. Potency, µM (series often up to 9.22 µM), hits mostly activators. 2.4% of 320,000 active; further: nearly all actives have a fitted effect of over 60% in size
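Huh7 cells stably carrying NPC1 promoter–luciferase, plated in Opti-MEM with 10% FBS for 2 h, were exposed to compound in DMSO for 24 h at 37 °C; luciferase reagent was added for 10 min and luminescence read.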
ELG1 genotox = induces genotoxicity in HEK293T cells with luciferase-tagged ELG1; HEK293T ELG1-luciferase reporter, luminescence, 16 h; Potency, µM (top dose mostly 46 µM), most hits filed as activators; 1.3% of 330,000 active; further: nearly all actives have a fitted effect of over 60% in size
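Reporter readout depends on ELG1 protein level, which increases with genetic stress. After 16 hr compound exposure at 37 °C, luciferase activity was quantified using ONE-Glo.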
Rab9 promoter act = activators of Rab9 promoter; Huh7 Rab9 promoter-luciferase reporter, luminescence, 24 h; Potency, µM (top dose mostly 9.22 µM), actives largely listed as activators; 2.8% of 320,000 active; AID 485297; further: nearly all actives have a fitted effect of over 60% in size
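Rab9 promoter-driven luciferase in stably transfected Huh7 cells; 1500 cells/well rested 2 h, exposed to compound in DMSO for 24 h at 37 °C, 5% CO2. Luminescence read 10 min after adding luciferase reagent at ambient temperature.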
FLuc counter = inhibits or activates purified firefly luciferase, miR-21 counter-screen. P08659. purified FLuc, Km substrates, luminescence inhibition. Potency, µM (highest dose often 57.5 µM), hits mostly inhibitors. 6.9% of 360,000 active; further: nearly all actives have a fitted effect of over 55% in size
Target sequence (P08659 whole entry, looked up): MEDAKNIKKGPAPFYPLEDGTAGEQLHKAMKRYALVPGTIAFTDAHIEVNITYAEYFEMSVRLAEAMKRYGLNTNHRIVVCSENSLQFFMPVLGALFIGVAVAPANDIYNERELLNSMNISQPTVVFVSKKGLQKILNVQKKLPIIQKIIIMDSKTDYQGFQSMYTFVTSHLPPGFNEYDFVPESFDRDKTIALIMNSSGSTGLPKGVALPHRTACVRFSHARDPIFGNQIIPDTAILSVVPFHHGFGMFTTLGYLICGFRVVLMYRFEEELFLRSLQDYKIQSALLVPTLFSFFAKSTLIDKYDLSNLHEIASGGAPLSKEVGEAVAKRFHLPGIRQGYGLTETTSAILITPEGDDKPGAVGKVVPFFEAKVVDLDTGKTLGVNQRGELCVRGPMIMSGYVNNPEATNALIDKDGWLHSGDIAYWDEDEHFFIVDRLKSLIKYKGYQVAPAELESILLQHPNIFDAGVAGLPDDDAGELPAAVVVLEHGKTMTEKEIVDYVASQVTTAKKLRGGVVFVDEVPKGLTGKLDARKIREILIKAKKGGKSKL
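Biochemical qHTS of compounds, final roughly 60 µM downward over six points, against 10 nM purified firefly luciferase using Km concentrations of substrates (10 uM D-luciferin, 10 uM ATP) in Tris acetate pH 7.5 buffer; luminescence output.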
KinaseGlo FLuc = counter-screen: inhibitors of Kinase-Glo firefly luciferase; 0.28% of 200,000 active; Potency, µM (doses to about 38.3 µM), actives largely listed as inhibitors; Q27757; Kinase-Glo luciferase, ATP luminescence, 8 min; further: nearly all actives have a fitted effect of over 60% in size
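Compounds were added to a substrate mix at pH 7.2 (50 mM imidazole, 10 uM ATP, within the enzyme's linear range), followed by Kinase-Glo detection reagent; luminescence was measured after 8 minutes at ambient temperature.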
Hits are given with their value; . = inactive; ? = inconclusive; / = no result given; [ ] = remark or other dose. The call rests on the fitted dose curve; in most records, active means well fitted curve in the direction sought with a large enough effect; inconclusive means small, poorly fitted or top-dose-only effect, or another doubt; inactive means no such curve, though single readings can be large; an effect the other way counts as inactive or inconclusive.

SMILES | SMN2 splice enh | NPC1 promoter act | ELG1 genotox | Rab9 promoter act | FLuc counter | KinaseGlo FLuc
Oc1ccc(-c2csc(-c3c[nH]c4ccccc34)n2)c(O)c1 | ? | 3.55µM | ? | ? | 10.7µM | .
O=C(CSc1nc(-c2ccccc2)[nH]c1-c1ccccc1)Nc1ccc2c(c1)OCCO2 | . | / | / | / | 9.53µM | /
CCc1nn2c(-c3ccccc3OC)ccnc2c1-c1ccc(F)cc1 | . | / | / | / | . | /
O=C(COc1ccc(Cl)cc1Br)Nc1cccc(S(=O)(=O)N2CCCC2)c1 | / | . | . | . | 2.69µM | /
CS(=O)(=O)Nc1ccc(C2=NN(S(C)(=O)=O)C(c3ccc4nccnc4c3)C2)cc1 (stereo unspecified) | / | . | . | . | . | .
Cc1ccc(N2Cc3ccccc3C2=S)cc1 | 11µM | 2.8µM | . | 2.5µM | 4.8µM | .
Cc1c(C(=O)Nc2nc3ccccc3[nH]2)cccc1[N+](=O)[O-] | 20µM | . | . | ? | 15µM | .
CN(C(=O)CN1C(=O)NC(c2ccccc2)(c2ccccc2)C1=O)C1CCS(=O)(=O)C1 (stereo unspecified) | / | . | . | . | / | /
CCc1ccc(NC(=O)CSc2ccc(-c3ccccn3)nn2)cc1 | / | . | ? | . | . | /
CCOc1ccc(NC(=O)CCc2c(C)nc3c4c(C)cc(C)nc4nn3c2C)cc1 | . | / | / | / | . | /
COC(=O)c1ccc2[nH]c(C(C)(C)O)c(C)c2c1 | / | ? | ? | ? | 19µM | /
CCOC(=O)/C(C#N)=C/c1ccc(-c2ccccc2)o1 | . | / | / | / | 9.53µM | /
O=C(O)c1cccc(NC(=S)NC(=O)c2ccncc2)c1 | . | . | . | . | ? | .
Oc1ccc(-c2nc(-c3ccc(O)c(O)c3)cs2)cc1 | 20µM | . | ? | . | 15µM | .
Nc1cccc(N)c1 | . | / | / | / | / | /
O=C(Nc1ccc2nsnc2c1)N1CCCCCC1 | . | . | ? | ? | 16.9µM | .
Oc1ccccc1-c1cc(-c2cccc(F)c2)n[nH]1 | ? | . | ? | . | 5.36µM | .
Cc1occc1-c1nnc(SCC(=O)Nc2ccccn2)o1 | 10µM | ? | ? | ? | . | .
O=C(O)/C=C\C=C/c1ccc2c(c1)OCO2 | .[9.22 µM] | / | / | / | / | .[7.66 µM]
COc1ccc(NC(=O)CN2CCN(C(C)=O)CC2)cc1S(=O)(=O)N1CCOCC1 | / | / | . | / | / | /
Cc1ccccc1OCCC(=O)OCC(=O)Nc1cc(S(=O)(=O)N2CCOCC2)ccc1Cl | . | . | . | . | . | .
CC(=O)Nc1cc(C(=O)OCC(=O)c2ccc(Cl)cc2Cl)ccc1C | . | . | . | . | 2.39µM | .
O=C(CN1C(=O)c2cccnc2Oc2ccc(Cl)cc21)NCCCN1CCCCC1 | / | / | / | / | . | /
Cc1[nH]c2ccc(C(=O)Nc3ccc(F)cc3)cc2c1C | / | / | / | / | 23.9µM | /
CS[C@@H](CC(=O)O)C(=O)O | .[9.22 µM] | / | / | / | / | .[7.66 µM]
SMILES | SMN2 splice enh | NPC1 promoter act | ELG1 genotox | Rab9 promoter act | FLuc counter | KinaseGlo FLuc
OCCn1c(-c2ccc(F)cc2)csc1=Nc1ccccc1 | . | . | ? | . | ? | .
Cc1cccn2cc(-c3ccc4c(c3)NC(=O)CO4)nc12 | / | . | . | ? | 11µM | /
COc1ccc(OC)c(/C=N/NC(=O)c2cc3c(OC)cccc3[nH]2)c1 | / | . | . | . | ? | /
CCOc1ccc(N=c2scc(-c3ccc(OC)cc3)n2CCO)cc1 | . | . | . | . | . | .
COc1ccccc1C(=O)N/N=C/c1c[nH]c2ccccc12 | / | . | . | . | 17µM | /
O=C(O)/C=C\C(=O)Nc1ccccc1F | . | . | . | . | . | .
C#CCn1cc(C=C2C(=O)c3ccccc3C2=O)c2ccccc21 | . | . | . | . | 2.39µM | .
O=[N+]([O-])c1ccc2[nH]c(O)c(N=Nc3ccc(F)cc3)c2c1 | / | . | . | . | . | /
Oc1ccc(-c2csc(Nc3ccccn3)n2)c(O)c1 | / | 1.8µM | 9.2µM | 3.2µM | 4.8µM | /
CCOc1ccc(NC(=O)c2nsc(Cl)c2Cl)cc1 | / | 2.24µM | 4.61µM | 1.41µM | 4.78µM | .
O=C(Nc1nc2ccc(Cl)cc2s1)C1CCCO1 (stereo unspecified) | 22µM | 1µM | 4.6µM | 3.5µM | 6.7µM | .
Cc1cc(C)n(-c2ccc(C(=O)Nc3nnc(C)s3)cc2)n1 | . | . | ? | ? | 13µM | .
N#C/C(=C(/O)CN1CCCC1)c1nc(-c2ccccc2)cs1 | / | 3.98µM | ? | 3.16µM | 19µM | /
Cc1cccc(NS(=O)(=O)c2nnc(NC(=O)CC(C)C)s2)c1 | / | . | . | . | . | /
Cc1c(CC(=O)NC(C)C)c(=O)oc2cc3c(cc12)CCC(C)(C)O3 | / | ? | . | 3.2µM | ? | /
O=C(O)Cc1sc(-c2ccccc2Cl)nc1-c1ccccc1 | . | . | . | . | 23.9µM | .
O=c1oc2c(CN3CCCCC3)c(O)ccc2cc1-c1nc2ccccc2[nH]1 | / | . | ? | ? | 9.5µM | .
Cc1cccc(-n2c(O)c(C=NC3CCS(=O)(=O)C3)c3ccccc3c2=O)c1C (stereo unspecified) | / | . | . | . | . | /
O=C(Nc1ccc(F)cc1)c1nsc(Cl)c1Cl | 11.2µM | 3.55µM | ? | 3.16µM | 4.78µM | .
CCCOc1cccc(C(=O)NC(=S)Nc2ccccc2)c1 | 12.6µM | ? | ? | ? | 8.49µM | .
O=C(/C=C/c1cc(Br)ccc1O)c1ccco1 | / | . | . | . | ? | /
CCOC(=O)c1c(-c2ccc(OC)c(OC)c2)csc1NC(=O)c1ccc(C)cc1 | . | / | / | / | . | /
CCCCOC(=O)c1ccc(NC(=O)C(=O)NCc2ccccn2)cc1 | / | . | . | . | ? | /
CC1CN(C(=O)c2ccc(COc3ccccc3Cl)o2)CC(C)O1 (stereo unspecified) | / | . | . | . | . | /
O=C1/C(=C/c2cccc([N+](=O)[O-])c2)CSc2ccc(Cl)cc21 | / | . | . | . | . | /
SMILES | SMN2 splice enh | NPC1 promoter act | ELG1 genotox | Rab9 promoter act | FLuc counter | KinaseGlo FLuc
O=C(CSc1nccc(=O)[nH]1)Nc1ccc2c(c1)OCCO2 | / | 2.24µM | 14.6µM | 2.24µM | 10.7µM | /
CCc1nc2oc3ccccc3c(=O)c2c(=O)n1-c1ccccc1 | 11µM | . | 13µM | . | . | .
Cc1ccc(CNc2ccc(N3CCOCC3)cc2)s1 | 17.8µM | 2.51µM | 4.11µM | 3.55µM | 0.953µM | .
Nc1nc(N)nc(-c2ccccc2)n1 | . | . | . | . | . | .
CCC(=O)NNc1nc2c(F)cc(F)cc2s1 | . | . | . | . | . | .
COc1cc(/C=C/C(=O)OCN2C(=O)c3ccccc3C2=O)ccc1OC(F)F | / | . | . | . | . | /
COc1ccc(C2=NN(C(C#N)c3ccc(OC)cc3)C(c3ccccc3)C2)cc1 (stereo unspecified) | ? | ? | ? | ? | 24µM | .
